Measured values: PubChem BioAssay AID431 (Sanford-Burnham Center for Chemical Genomics, 2006)
Out of some 63,000 compounds screened, about 1,100 (1.7%) were called active. The sample as a whole holds a higher share of actives than the screen did. Potency and affinity values are given separately. Values without a mark were called inactive.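 The calls were made as follows: active = compounds whose percent cytotoxicity in the single-dose primary screen, scaled between solvent and toxic-drug controls, exceeds 50; inactive = the rest.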

Experiment: cytotoxicity in KRAS-transformed pancreatic duct cells, primary screen, cell-based, fluorescence, HTS (AID 431);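 also: 0% = DMSO solvent wells and 100% = doxorubicin-treated wells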
Settings: HPDE-C7K KRASV12 cells, Alamar Blue viability, 48 h; at 10 µM; active compounds read high

SMILES | cytotoxicity
CC1CCCCN1C(=O)CSc1nc(C2CC2)nc2c1cnn2-c1ccccc1 (stereo unspecified) | 1.1%
O=C(CN1CCN(c2ccccn2)CC1)N1c2ccccc2CCc2ccccc21 | -4.4%
COc1ccc2noc3c2c1C(=O)c1ccccc1-3 | 72.7% (active)
Cc1ccc2c(c1)[nH]c1c(N3CCN(Cc4ccc5c(c4)OCO5)CC3)ncnc12 | 9.5%
NC(=O)CN1C(=O)C(O)(CC(=O)c2ccccc2O)c2ccccc21 (stereo unspecified) | -20.7%
c1nc(NCCN2CCOCC2)c2sc3nc(N4CCOCC4)c4c(c3c2n1)CCC4 | 18.4%
CCc1c(C)nc(Nc2nc(C)c3cc(OC)ccc3n2)[nH]c1=O | 49.1%
COC(=O)C(NC(C)=O)(Nc1ccccc1)C(=O)OC | 27.5%
O=S(=O)(c1ccccc1)c1nc(-c2ccco2)oc1NCc1cccnc1 | 14.5%
CCC(C)(C)NC(=O)C(c1cccn1C)N(Cc1ccccc1)C(=O)Cn1nnc2ccccc21 (stereo unspecified) | -4.3%
O=C(Nc1ccc2nn(-c3ccccc3)nc2c1)c1ccc(Br)o1 | 13.2%
Cc1ccc(/C=c2/sc3nnc(-c4ccccc4Cl)n3c2=O)o1 | 50.1% (active)
CC(C)CC(NC(=O)COc1ccccc1)C(=O)O (stereo unspecified) | 5.6%
O=C(Nc1cccnc1)C1CCCN(S(=O)(=O)c2cccc3nsnc23)C1 (stereo unspecified) | -2.5%
N#Cc1c(/N=C/N2CCCC2)oc(-c2ccccc2)c1-c1ccccc1 | 15.9%
CCOc1ccc(N2C(=O)c3ccc(C(=O)OCc4c(C)noc4C)cc3C2=O)cc1 | -4.2%
COc1ccc(CN(Cc2ccccn2)C(=O)CN2C(=O)COc3ccccc32)cc1 | -15.4%
CCc1nc(Nc2ccncc2)c2oc3ccccc3c2n1 | 64.2% (active)
CC(C)Cn1c(N)c(C(=O)NCC2CCCO2)c2nc3ccccc3nc21 (stereo unspecified) | 22.7%
CN1C(=O)CSc2ccc(NC(=O)N3CCC(N4CCCCC4)CC3)cc21 | -15.1%
Cc1c(C(=O)OC2CCCCC2)[nH]c2c1C(=O)CC(C)(C)C2 | 3.6%

SMILES | cytotoxicity
COCCN1Cc2cccc(C(=O)Nc3cccc(OC)c3)c2C1=O | -3.5%
CCOC(=O)C1CCCN(Cc2ccccc2F)C1 (stereo unspecified) | 4.8%
O=C(Cc1cccs1)Nc1nc(-c2ccccc2)cs1 | -14.2%
Cc1c(C(=O)OC2CCCC2)[nH]c2c1C(=O)CC(c1ccco1)C2 (stereo unspecified) | 53.7% (active)
Cc1cc(NC(=O)C2CC(c3cccc(Br)c3)=NO2)no1 (stereo unspecified) | -11%
CNS(=O)(=O)c1ccc(Oc2ccc(S(=O)(=O)NC)cc2)cc1 | 9.9%
COc1ccc(NC(=O)c2ccc(COc3ccccc3Br)o2)cc1OC | 40.4%
Nc1c(S(=O)(=O)c2cccs2)c2nc3ccccc3nc2n1/N=C/c1cccc(O)c1 | 65.7% (active)
Cc1ccc(C(=O)Nc2ncc(Cc3ccccc3)s2)o1 | 51.3% (active)
COc1ccc(NS(=O)(=O)c2cc(OC)ccc2NC(=O)c2cc(C)oc2C)cc1 | 48.5%
CCCCOc1ccc(C(=O)NC)cc1 | -11.7%
O=C(CSc1nnnn1-c1ccc2c(c1)CCC2)NCc1cccs1 | 13.2%
CCc1ccc(-n2c(SCC(=O)Nc3cc(C)[nH]n3)nc3[nH]ncc3c2=O)cc1 | -4.9%
COC(=O)CSc1nnc(-c2ccccc2OC)o1 | -18.2%
COc1ccc(-c2nnc(NC(=O)c3ccc(S(=O)(=O)N4COCC4(C)C)cc3)o2)cc1 | 14.3%
COc1ccccc1C(=O)Nc1nnc(-c2ccc(F)cc2)o1 | -1.2%
CCOC(=O)c1ccc(NC(=O)CCc2nc(-c3ccccc3Cl)no2)cc1 | 76.1% (active)
CCCc1cc(-c2[nH]ncc2-c2ccc(C(=O)OCC)o2)c(O)cc1O | 30.9%
COc1ccccc1C(c1nnnn1CS(=O)(=O)c1ccc(C)cc1)N1CCSCC1 (stereo unspecified) | -16.2%
Cn1c(=O)c2c(nc(Oc3ccc4c(c3)OCO4)n2Cc2ccc(Cl)cc2)n(C)c1=O | 12.9%
N=c1c2c(-c3ccccc3)c(-c3ccccc3)oc2ncn1CCCN1CCOCC1 | 55.5% (active)

SMILES | cytotoxicity
COc1cc(NC(=O)NCc2ccncc2)cc(OC)c1OC | -5.3%
CCN(CC)S(=O)(=O)c1cccc(-c2nnc(SCC(=O)NC)n2CCc2ccccc2)c1 | -3%
O=C(CC12CC3CC(CC(C3)C1)C2)N1CCOCC1 | -7.8%
COc1ccc(C(=O)NCC(=O)n2nc(C)cc2C)cc1OC | 13.4%
O=C(Nc1ccccc1C(=O)NCc1ccco1)c1ccco1 | 7.2%
Cc1ccc(C2C(C#N)=C(N)Oc3nc(-c4ccccc4)[nH]c32)o1 (stereo unspecified) | 0.6%
Cc1ccc(OCCN2CCN(C(=O)CCC(=O)Nc3nnc(C(C)C)s3)CC2)cc1 | 14.3%
CC(=O)Nc1ccc(OC(F)(F)C(F)C(F)(F)F)c(NC(C)=O)c1 (stereo unspecified) | -5.3%
COc1ccccc1N1CC(O)=C(c2nc3ccccc3c(=O)[nH]2)C1=N | 26.5%
CC1CCN(S(=O)(=O)c2ccc3[nH]cc(C(=O)NCCN4CCOCC4)c(=O)c3c2)CC1 | 57.8% (active)
CSC1=C(C#N)C2(CCCC2)C(C#N)=C(N)N1 | 30.6%
COc1ccc(CCCc2nnc(SCC(=O)Nc3nccs3)n2C)cc1C | -0.1%
CCC(C)[C@@H](C(=O)Nc1ccc(OC)c(OC)c1)N1Cc2ccccc2C1=O (stereo partly specified) | -0.4%
O=C1NC2(CCCC2)N=C1c1ccc(Cl)cc1 | -2.2%
N#CC(C(=O)NCc1ccccc1)c1nc2ccccc2nc1N1CCCC1 (stereo unspecified) | 8.4%
ONC(=Nc1ccccc1)C(=Nc1ccccc1)NO | -6.3%
OCCN1CCN(c2nc(-c3ccccc3)c3cc(Cl)ccc3n2)CC1 | 130% (active)
Brc1ccc(-c2nnc(-c3ccc4c(c3)OCO4)o2)o1 | -2%
CCc1c(C)nc2ncnn2c1N1CCCC(C(=O)NCCc2ccccc2)C1 (stereo unspecified) | 2.2%
